The record followed here is PubChem BioAssay AID651640 (Broad Institute, 2012).

SMILES strings stand for the structures. Where “and” joins values, the source holds several entries; their conditions need not be identical. Identical values can stand only once. Screen size: about 350,000 compounds; about 6,000 (1.7%) were called active. Another 5% or so got no clear call; they are omitted. The sample holds actives, similar compounds and a random draw of the others, so the mix is not that of the screen. A number with no mark means an inactive call. Rule as the data show it: active = CPE inhibition above about 20% (passing the limit was not always enough); inconclusive = no clear call, values can overlap the other calls; tested in BHK-21 cells.

The experiment is described as follows: inhibitors of DENV2 cytopathic effect, primary screen, cell-based, plate reader, single concentration (AID 651640).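 Also: 0% = median of neutral control wells and 100% = median of positive control wells.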 To be noted: DENV2-infected cells, cytopathic effect rescue, at 9.99 µM, hits give high values.
Regarding `O=C(C[C@@H]1CC[C@H]2[C@@H](COC[C@@H](O)CN2C(=O)Nc2ccc(F)cc2)O1)NCC1CC1`, the CPE inhibition is -0.669%.

As to `O=C(c1ccccc1F)N1CC(=O)N2[C@H](CO)[C@H](c3ccc(-c4cccnc4)cc3)[C@H]2C1`, the CPE inhibition was 8.17%.

For `C[C@@H]1CCCCO[C@H](CN(C)S(=O)(=O)c2cccs2)[C@H](C)CN([C@H](C)CO)C(=O)c2cc(NC(=O)c3ccccc3)ccc2O1`, the CPE inhibition was 56.2% (active).

Take `Cc1ccc(S(=O)(=O)N(C)C[C@@H]2Oc3ccc(NC(=O)NC4CCCCC4)cc3C(=O)N([C@@H](C)CO)C[C@H]2C)cc1`: the CPE inhibition is 23.4% (active).

For the compound `CCNC(=O)C[C@@H]1CC[C@H]2[C@@H](COc3ccc(NC(=O)Cc4cccs4)cc3C(=O)N2C)O1`, the CPE inhibition was -0.188%.

For the compound `COc1cc(F)c(C2=CC(=O)CC(C)(C)C2)cc1F`, the CPE inhibition is 26.9% (active).

For the compound `Cc1cccc(S(=O)(=O)N2C[C@@H](O)COC[C@H]3O[C@H](CC(=O)N4CCN(C)CC4)CC[C@@H]32)c1`, the CPE inhibition was 0.654%.

Consider `C[C@@H]1CCCCO[C@H](CN(C)C(=O)Nc2cccc3ccccc23)[C@@H](C)CN([C@@H](C)CO)C(=O)c2cc(NC(=O)Nc3ccc(F)cc3)ccc2O1`, for which the CPE inhibition is 32.7% (active).

Take `CC(=O)NC(Cc1c[nH]c2ccccc12)C(=O)NCCc1ccccc1` (stereo not drawn): the CPE inhibition is -3%.

As to `CCOC(=O)C1(Cc2ccccc2C)CCCN(C(=O)CN2C(=O)CSC2=O)C1` (stereo not drawn), the CPE inhibition was 1.33%.

For the compound `C[C@@H](O)C#Cc1ccc([C@@H]2[C@H]3CN(C(=O)c4ccc5c(c4)OCO5)CCCCN3[C@H]2CO)cc1`, the CPE inhibition was 2.09%.

Consider `COC(=O)CN1C(=O)[C@H]2[C@@H](C3CC3)N3C(=O)CN(Cc4ccc(-c5ccccc5)cc4)C(=O)[C@@]3(Cc3ccccc3)[C@H]2C1=O`, for which the CPE inhibition is 3.26%.

On to `CNC[C@H]1Oc2cc(C#CC(C)(C)O)ccc2S(=O)(=O)N([C@@H](C)CO)C[C@@H]1C`, for which the CPE inhibition was 29.3% (active).

As for `CCC(=O)Nc1ccc2c(c1)C(=O)N(C)[C@@H]1CC[C@H](CC(=O)NCc3ccccc3)O[C@H]1CO2`, the CPE inhibition was -3.19%.

As to `O=C(Cc1ccccn1)N[C@H]1CC[C@@H](CC(=O)N2CCCCC2)O[C@@H]1CO`, the CPE inhibition is -2.26%.

In the case of `O=C(c1ccncc1)N1CC(=O)N2[C@H](CO)[C@@H](c3ccc(-c4cccnc4)cc3)[C@H]2C1`, the CPE inhibition is -6.23%.

For `CCc1nc2c(OCCc3cccc(OC)c3)cccn2c1N(C)C(=O)c1ccc(C)cc1`, the CPE inhibition is 35.1% (active).

Take `C[C@H](O)C#Cc1ccc([C@H]2[C@H](CO)N3CCCCN(C(=O)c4ccc(F)cc4)C[C@@H]23)cc1`: the CPE inhibition was 41.2% (active).

Consider `C[C@@H]1CCCCO[C@@H](CN(C)C(=O)Nc2ccc(C(F)(F)F)cc2)[C@H](C)CN([C@H](C)CO)C(=O)c2cc(NC(=O)c3ccccc3)ccc2O1`, for which the CPE inhibition was 4.25%.

With `COc1cccc(C(=O)N2C[C@@H]3[C@H](c4ccccc42)[C@H](CO)N3Cc2ccccc2F)c1`, the CPE inhibition was 6.58%.

As for `N#C[C@@H]1[C@@H](c2ccc(C3=CCCC3)cc2)[C@@H](CO)N1C(=O)C1CCCC1`, the CPE inhibition is -3.68%.

With `COc1ccc(-c2sc3ccccc3c2-c2ccc(OCCN3CCOCC3)cc2)cc1`, the CPE inhibition was 9.44%.

`Cc1cc(F)ccc1S(=O)(=O)Nc1ncnc2scc(-c3ccc(F)cc3)c12`: the CPE inhibition is 46.8% (active).

As to `COc1ccc(NC(=O)N(C)C[C@H]2OCCCC[C@@H](C)Oc3ccc(NS(=O)(=O)c4ccc(F)cc4)cc3C(=O)N([C@H](C)CO)C[C@H]2C)cc1`, the CPE inhibition was 10.2%.

As to `C[C@@H]1CN([C@H](C)CO)C(=O)Cc2cc(NC(=O)Nc3cccc4ccccc34)ccc2O[C@@H]1CN(C)Cc1ccc(C(=O)O)cc1`, the CPE inhibition is -18.4%.

With `COC(=O)C[C@@H]1C[C@H]2c3cc(NC(=O)NC4CCCC4)ccc3O[C@H]2[C@H](CO)O1`, the CPE inhibition was 0.692%.

Regarding `COc1ccc(CN(C)C[C@H]2Oc3ccc(NC(=O)CCN4CCOCC4)cc3C(=O)N([C@@H](C)CO)C[C@H]2C)cc1`, the CPE inhibition was 8.91%.

Take `CCN1C(=S)N[C@@H](CCc2ccccc2)[C@H](C(=O)OC)[C@H]1C`: the CPE inhibition is 65.7% (active).

For the compound `COc1ccccc1-c1cn(CC[C@@H]2CC[C@H](NC(=O)c3ccccc3F)[C@H](CO)O2)nn1`, the CPE inhibition is 4.94%.

As to `O=C(OCc1ccccc1)N1CCC2CC1c1cc(N3CCN(S(=O)(=O)c4cc(Cl)cc(Cl)c4)CC3)ccc12` (stereo not drawn), the CPE inhibition is -5.76%.

Turning to `COc1ccc(N2CCN(C(=O)c3cccs3)CC2)cc1`, the CPE inhibition was 5.45%.

Regarding `C[C@@H]1CN([C@H](C)CO)C(=O)c2cc(NS(=O)(=O)c3cccs3)ccc2O[C@@H](C)CCCCO[C@@H]1CN(C)S(=O)(=O)c1ccc(Cl)cc1`, the CPE inhibition was 22.8% (active).

Consider `C[C@@H]1CN([C@H](C)CO)C(=O)c2cc(NC(=O)NC3CCCCC3)ccc2O[C@H]1CN(C)S(C)(=O)=O`, for which the CPE inhibition was 2.68%.

In the case of `Cc1ccccc1-c1ccc([C@@H]2[C@@H](CO)N3CCCCN(C(=O)Nc4cccc(F)c4)C[C@H]23)cc1`, the CPE inhibition is -1.69%.

For `CCOC(=O)C1CCN(Cc2c(C(=O)N3CCOCC3)nc3c(C)cccn23)CC1`, the CPE inhibition is 115% (active).

In the case of `C[C@@H]1CN([C@@H](C)CO)C(=O)c2cc(NC(=O)Nc3ccc(C(F)(F)F)cc3)ccc2O[C@@H]1CN(C)Cc1ccncc1`, the CPE inhibition was 31.1% (active).

For `CCC1(c2ccccc2)NC(=O)N(CC(=O)c2ccc3c(c2)OCO3)C1=O` (stereo not drawn), the CPE inhibition is 4.81%.

For `CN1[C@@H]2CN(C(=O)C3CCCCC3)c3ccccc3[C@@H]2[C@@H]1CO`, the CPE inhibition was -5.31%.

For the compound `Clc1ccc(-c2csc(-c3ccncc3)n2)cc1`, the CPE inhibition was 2.38%.

Take `COc1ccc(C2=NOC(Cn3nc(C(=O)NCc4ccc5c(c4)OCO5)cc3-c3ccccc3)C2)cc1` (stereo not drawn): the CPE inhibition is 10.2%.

For `C[C@H]1CN([C@@H](C)CO)S(=O)(=O)c2ccc(C#Cc3cccc(F)c3)cc2O[C@@H]1CN(C)S(=O)(=O)c1cn(C)cn1`, the CPE inhibition was -0.538%.

As for `CNC(=O)C[C@@H]1CC[C@@H]2[C@@H](COc3ccc(NC(=O)Cc4cccs4)cc3C(=O)N2C)O1`, the CPE inhibition was -1.22%.

Regarding `CO[C@H]1CN(C)C(=O)c2cc(NS(=O)(=O)CC(F)(F)F)ccc2OC[C@@H](C)N(C(=O)c2ccc3c(c2)OCO3)C[C@@H]1C`, the CPE inhibition was 15.3%.

As to `Nc1nc(SCC(=O)Nc2cc(C(F)(F)F)ccc2Cl)[nH]c(=O)c1NC(=O)c1ccco1`, the CPE inhibition was -1.74%.

Regarding `CNC[C@@H]1Oc2cc(C#CCC3CCCC3)ccc2S(=O)(=O)N([C@H](C)CO)C[C@H]1C`, the CPE inhibition was 18.9%.

Turning to `O=C(C[C@@H]1C=C[C@@H](NS(=O)(=O)c2ccc(F)cc2)[C@@H](CO)O1)NCCN1CCCCC1`, the CPE inhibition was -0.229%.

In the case of `Cc1cc(C(=O)CCC(=O)NNC(=O)c2ccccc2O)c(C)s1`, the CPE inhibition is -2.6%.

As for `C[C@H]1CN([C@@H](C)CO)C(=O)Cc2cc(NC(=O)Cc3ccccc3)ccc2O[C@@H]1CN(C)Cc1ccc(Cl)c(Cl)c1`, the CPE inhibition is 11.1%.

In the case of `C/C=C/c1ccc([C@H]2[C@@H](CO)N[C@@H]2CN(CC)C(=O)CN2CCOCC2)cc1`, the CPE inhibition was -9.22%.

For the compound `O=C(NCc1ccccc1)C1CCN(C(=O)Cc2ccccc2)CC1`, the CPE inhibition was -10.5%.

As for `COc1ccc(S(=O)(=O)Nc2cccc3c2O[C@H](CN(C)C(=O)NC(C)C)[C@H](C)CN([C@H](C)CO)C3=O)cc1`, the CPE inhibition was -8.19%.

`C[C@H](CO)N1C[C@H](C)[C@H](CN(C)S(=O)(=O)c2ccc(C#N)cc2)Oc2ncc(-c3cccc(F)c3)cc2C1=O`: the CPE inhibition is 2.2%.

Regarding `CCCC(=O)N1CCC2(CC1)CN(C(=O)C1CCCCC1)[C@@H](CO)c1[nH]c3cc(OC)ccc3c12`, the CPE inhibition is 0.105%.

Take `COc1ccc(S(=O)(=O)N(C)C[C@H]2Oc3c(NC(=O)CCCCCC(=O)Nc4ccccc4N)cccc3C(=O)N([C@H](C)CO)C[C@H]2C)cc1`: the CPE inhibition is -2.7%.

As for `CO[C@H]1CN(C)C(=O)c2ccc(NC(=O)c3cccc(F)c3)cc2OC[C@@H](C)N(C(C)=O)C[C@@H]1C`, the CPE inhibition is -2.36%.

Consider `C[C@@H]1CN([C@@H](C)CO)C(=O)c2cc(-c3cncnc3)cnc2O[C@@H]1CN(C)Cc1ccncc1`, for which the CPE inhibition is 15%.

With `Cc1nc(N)nc(SCc2ccc([N+](=O)[O-])cc2)c1N`, the CPE inhibition was 5.04%.

Turning to `C[C@@H]1CN([C@@H](C)CO)C(=O)c2cc(NC(=O)Nc3ccc4c(c3)OCO4)ccc2O[C@@H]1CN(C)C(=O)Nc1ccc2c(c1)OCO2`, the CPE inhibition is -0.429%.

`C[C@H](CO)N1C[C@H](C)[C@H](CN(C)C(=O)C2CCC2)Oc2ncc(C#CCc3ccccc3)cc2C1=O`: the CPE inhibition is -7.04%.

For the compound `C[C@H]1CN([C@@H](C)CO)C(=O)Cc2cc(NC(=O)CCCCCC(=O)Nc3ccccc3N)ccc2O[C@H]1CN(C)C(=O)Nc1ccc(F)cc1`, the CPE inhibition was 6.87%.

With `CO[C@@H]1CN(C)C(=O)c2cc(NC(=O)c3ccccc3)ccc2OC[C@@H](C)N(C(C)=O)C[C@@H]1C`, the CPE inhibition was -5.72%.

As for `C/C=C/c1ccc(C2[C@H]3CNC[C@@H]2N3C(=O)Nc2ccc(F)cc2)cc1` (stereo partly drawn), the CPE inhibition is 0.029% and 10.5%.

`Cc1noc(C)c1S(=O)(=O)N(C)C[C@@H]1OCCCC[C@@H](C)Oc2ccc(NS(=O)(=O)c3ccccc3)cc2C(=O)N([C@H](C)CO)C[C@@H]1C`: the CPE inhibition is -8.98%.
